CYP2C19 inhib – inhibitors of human CYP2C19 | AID 778 | inhibition, % at 5 µM | CYP2C19 Supersomes, luciferin-H EGE luminescence, 30 min | actives 21% (n = 96,000);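 active means CYP2C19 inhibition above a set limit at 5 µM in the primary screen, cut at about 50% in these data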;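 further: plate controls were negative control wells for no effect and 2.5 mM tranylcypromine positive control for full effect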
sEH inhibitor – blocks human soluble epoxide hydrolase activity. recombinant human sEH enzymatic activity assay. actives 0.34% (n = 91,000). P34913. inhibition, % at 2 µM. AID 707; in the data active means inhibition above about 80%
CYP2C19 act – cytochrome P450 2C19 (human) activation; recombinant CYP2C19, luciferin-H EGE luminescence; hits give high values; 0 = fully inhibited enzyme, 1 = untreated enzyme; activation factor at 5 µM; 96,000 tested, under 10 active;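 active means activation factor of at least 2 at 5 µM in the primary screen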;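 further: 0 = wells with 2.5 mM tranylcypromine and 1 = vehicle-only wells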
CYP2C9 activ – CYP2C9 (human) activation; recombinant CYP2C9, luciferin-H conversion, luminescence; hits give high values; factor 1 = untreated enzyme, 0 = blocked; activation factor at 5 µM; actives 1.4% (n = 96,000); AID 1024;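 active means activation factor of 2 or more for CYP2C9 at a 5 µM dose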;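 further: 0 = sulfaphenazole-blocked wells and 1 = vehicle-only wells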
Target sequence (P11712 whole entry, looked up): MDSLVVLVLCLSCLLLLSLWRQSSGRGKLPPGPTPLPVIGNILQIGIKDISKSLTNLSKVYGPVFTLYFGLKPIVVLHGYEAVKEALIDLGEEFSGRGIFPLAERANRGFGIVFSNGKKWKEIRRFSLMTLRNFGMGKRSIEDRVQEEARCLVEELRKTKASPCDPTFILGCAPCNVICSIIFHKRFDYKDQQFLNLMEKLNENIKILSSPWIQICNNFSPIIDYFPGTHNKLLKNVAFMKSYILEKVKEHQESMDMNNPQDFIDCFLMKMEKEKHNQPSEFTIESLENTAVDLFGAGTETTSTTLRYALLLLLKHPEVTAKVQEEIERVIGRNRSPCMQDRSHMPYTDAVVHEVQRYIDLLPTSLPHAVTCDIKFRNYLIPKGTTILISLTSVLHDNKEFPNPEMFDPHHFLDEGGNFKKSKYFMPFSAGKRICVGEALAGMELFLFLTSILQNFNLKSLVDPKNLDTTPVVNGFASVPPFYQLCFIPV
CYP2C9 inh – blocks human cytochrome P450 2C9 | inhibition, % at 5 µM | actives 20% (n = 96,000) | P11712 | CYP2C9 Supersomes, luciferin-H conversion, luminescence;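 active means blocking of liver enzyme CYP2C9 beyond about 50% at 5 µM, limit read from the data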
sEH act – increases human soluble epoxide hydrolase activity. actives 0.04% (n = 91,000). purified human sEH enzymatic activity, activator screen. activation, % at 2 µM. P34913. AID 717; in the data active means activation above about 37%
* marks the source's active call; other numbers are inactive results; . = not tested or not shown. A selection: hits, their analogues and other compounds. The true share with any hit is near 27%.

SMILES	CYP2C19 inhib	sEH inhibitor	CYP2C19 act	CYP2C9 activ	CYP2C9 inh	sEH act
CCOC(=O)c1c(C)[nH]c(C(=O)OCC(=O)NC2CCS(=O)(=O)C2)c1C (stereo not drawn)	-11	.	1.1	0.9	8	.
CCCNC(=O)c1ccccc1NS(=O)(=O)c1ccc2c(c1)OCCO2	44	-17	0.6	2*	-104	14
C1CCC(c2nn3c(-c4n[nH]c5c4CCC5)nnc3s2)CC1	87*	-7	0.1	0.7	32	6
O=C(Nc1ccccc1)c1cc(N2CCOCC2)nc2ccccc12	20	1	0.8	0.5	51*	-1
O=C(O)CCNS(=O)(=O)c1ccc(Oc2ccccc2Cl)cc1	2	6	1	0.8	17	-4
Cc1ccc(N(CC(=O)N2CCc3ccccc32)S(=O)(=O)c2cccs2)cc1	5	-12	1	0.9	9	8
CCOC(=O)C1=C(N)n2c(s/c(=C/c3ccccc3)c2=O)=C(C(=O)OCC)C1c1ccccc1 (stereo not drawn)	19	-11	0.8	0.9	11	10
Cc1nc(CC(=O)O)c(-c2ccccc2)s1	-3	-1	1	1	4	4
CCOC(=O)c1cc2c(C)n(-c3ccc(OCC)cc3)c(C)c2ccc1=O	64*	-6	0.4	0.8	20	7
COc1ccc(N2C(=O)CC(Nc3ccc(C)cc3)C2=O)cc1 (stereo not drawn)	14	7	0.9	0.3	74*	-8
O=C1CC(C(=O)Nc2ccc(O)c(C(=O)O)c2)C(c2ccccc2)O1 (stereo not drawn)	-15	-1	1.1	0.7	29	0
Cc1ccc(Cl)cc1N1CCN(C(=O)COc2ccc(S(=O)(=O)NC(C)C)cc2)CC1	37	.	0.6	0.5	49	.
NC(=O)NC(=O)CSc1nnc(-c2ccco2)n1Cc1ccccc1	0	-16	1	0.9	6	15
COC(=O)Cn1cc(C(=O)OC)cc(Br)c1=O	39	.	0.6	0.9	13	.
CCn1c(Cn2nnc(-c3ccccc3)n2)nnc1SCC(=O)Nc1cccc(C(C)=O)c1	70*	-4	0.3	0.6	42	4
COc1ccc(S(=O)(=O)NCc2ccccn2)c(Cl)c1Cl	88*	7	0.1	2*	-103	-9
OCCOCCn1c2ccccc2c2ccccc21	55*	.	0.5	0.8	21	.
CO/N=C/c1ccc(N2CCN(C(=O)c3ccc(Cl)cc3Cl)CC2)c([N+](=O)[O-])c1	26	-1	0.7	0.7	30	2
COc1ccc(Cl)cc1NC(=O)NCCCl	18	0	0.8	1.1	-12	3
O=C(OC(C(=O)NC1CCCC1)c1ccncc1)C1=Cc2ccccc2OC1 (stereo not drawn)	89*	14	0.1	0.3	74*	-14
C=CCn1c(=O)c2ccccc2n2c(SC(C)C(=O)Nc3nc(-c4ccccc4)cs3)nnc12 (stereo not drawn)	.	11	.	.	.	-14
CCC(C)NC(=O)c1cn(C)c(=O)c2cc(OC)c(OC)cc12 (stereo not drawn)	41	.	0.6	1.1	-5	.
Cc1ccc(S(=O)(=O)NCC(=O)N(CC(=O)NC2CCCC2)c2ccc3c(c2)OCCO3)cc1	48	.	0.5	0.4	61*	.
O=C(CCn1c(=O)oc2ccccc21)NCCCN1CCCC1=O	-6	.	1.1	1.1	-13	.
c1cncc(Nc2nc(-c3ccncc3)cs2)c1	51*	.	0.5	0.5	52*	.
SMILES	CYP2C19 inhib	sEH inhibitor	CYP2C19 act	CYP2C9 activ	CYP2C9 inh	sEH act
CCCn1c(N2CCC(Cc3ccccc3)CC2)nc2c1c(=O)[nH]c(=O)n2C	83*	-4	0.2	0.4	57*	6
Cc1cc(NC(=O)CSc2nc(-c3ccco3)cc(C(F)(F)F)n2)no1	.	4	.	.	.	-8
CCn1c(SCC(=O)N2CCOCC2)nnc1-c1cccs1	7	-10	0.9	0.9	10	9
O=C(Cn1c(=O)oc2cc(S(=O)(=O)N3CCOCC3)ccc21)N1CCc2ccccc2C1	-14	.	1.1	0.9	6	.
CSc1ccccc1NC(=O)Nc1ccccc1	58*	2	0.4	0.7	30	-3
CC(C)(C)C1CCc2c(sc(NC(=O)c3cccs3)c2C(=O)N2CCCCC2)C1 (stereo not drawn)	-6	-4	1.1	1	3	4
CC1CC(=O)N(CC(=O)NCc2ccco2)c2ccccc2S1 (stereo not drawn)	52*	.	0.5	1	2	.
OCCN1CCN(c2nc(-c3ccccc3)nc3c2oc2ccccc23)CC1	86*	2	0.1	0.3	65*	0
CC(C)c1[nH]nc2c1C(C(C)C)C(C#N)=C(N)O2 (stereo not drawn)	59*	3	0.4	1.1	-11	-4
CCN(CC)S(=O)(=O)c1cc([N+](=O)[O-])ccc1NNC(=O)Nc1ccccc1OC	51*	22	0.5	0.4	63*	-20
NC(=O)CSc1nnc(Cn2c(=O)sc3ccccc32)n1-c1cccc(Cl)c1	1	-7	1	0.9	8	8
COc1n[nH]c2nncnc12	-21	-2	1.2	1.2	-24	2
O=C(CCn1c(SCC(=O)NCc2ccco2)nc2ccccc2c1=O)NCCc1ccccc1	77*	19	0.2	0.1	85*	-19
Cc1cc(C)n(C(=O)c2cc3c(s2)CCCC3)n1	1	2	1	1	1	-2
CCOc1c(OC)ccc2c3c(c(=O)oc12)CCCC3	76*	2	0.2	2.6*	-163	-2
COc1cc(C2C3=C(Nc4ncnn42)c2ccccc2CC3)cc(OC)c1OC (stereo not drawn)	66*	-5	0.3	0.3	66*	4
C=CCOc1nc(N2CCCC2)nc(N2CCCC2)n1	0	3	1	1	-1	-4
CS(=O)(=O)N(CC(O)Cn1c2ccccc2c2ccccc21)c1ccccc1 (stereo not drawn)	96*	-7	0	0	97*	9
CCOC(=O)N1CCC(NC(=O)C(CC(C)C)NC(=O)C2CCC(C)CC2)CC1 (stereo not drawn)	38	-3	0.6	1	3	0
O=C(COC(=O)c1cccc(NC(=O)c2ccco2)c1)c1ccc(Br)cc1	11	0	0.9	2.3*	-134	0
O=C(NCc1cccs1)C1CC(=O)N(c2ccccc2)C1 (stereo not drawn)	22	6	0.8	1.1	-14	-2
Cn1c(SCC(=O)c2ccc(-c3ccccc3)cc2)nnc1-c1ccco1	68*	4	0.3	0.4	56*	-8
COc1ccc2c(c1OC)C(=O)NC(C)=C(C(=O)OC(C)(C)C)C2O (stereo not drawn)	81*	-3	0.2	0.4	56*	1
Cc1cnc(C(=O)Nc2ccccc2-c2ccc(C)o2)cn1	-4	0	1	0.1	89*	0
Cc1nc2c(Br)c3nc(C(F)(F)F)[nH]c3c(Br)c2[nH]1	2	4	1	0.7	27	-6
CCOC(=O)c1ccc(N2C(=O)c3n[nH]c(C)c3C2c2ccc(OC)cc2)cc1 (stereo not drawn)	90*	-17	0.1	0.1	93*	15
O=C(Oc1ccc(Cl)c2cccnc12)N1CCOCC1	12	7	0.9	0.8	16	-7

Screening data (PubChem BioAssay)
